Source: the supplement of paper PMC9262897, “Low-cost anti-mycobacterial drug discovery using engineered E. coli” (Nature Communications, 2022)
Structures can show the parent of a compound that is named as a salt. ± gives the standard deviation of the averaged measurements.

Columns and labels:
Assay in all cases: growth (OD600 after 10 h); higher = more growth (less inhibition)
[1] = system: E. coli TESEC Alr+ wild-type control; conditions: compound 0.1 mM; raw OD600 reference: median of DMSO wells 0.241, cell-free background 0.041
Method: (§1)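 TESEC Mtb Alr E. coli, or the Alr+ wild-type control, in 384-well plates with Prestwick library compounds at 0.1 mM and 1% DMSO, across arabinose induction levels of 1E3 to 1E7 nM. Growth is read as OD600 after 10 h at 37 °C in triplicate biological replicates.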

E. coli TESEC Mtb Alr [2] = conditions: compound 0.1 mM
Method: as §1

E. coli TESEC Mtb Asd = conditions: compound 0.1 mM
Method: (§2)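 TESEC E. coli strains in which the native enzyme is deleted and replaced by arabinose-inducible Mtb Asd, DapB, CysH or TrpD, each grown in its selective medium. Strains were screened against the Prestwick library at 0.1 mM and 1% DMSO in 384-well format at low and high arabinose induction. Growth is read as OD600 after 10 h in triplicate.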

E. coli TESEC Mtb DapB = conditions: compound 0.1 mM
Method: as §2

[3] = system: E. coli TESEC Alr+ wild-type control; conditions: compound 0.1 mM; raw OD600 reference: median of DMSO wells 0.49, cell-free background 0.052
Method: (§3)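 TESEC Mtb Alr E. coli (ΔaraC ΔtolC ΔentC Δalr ΔdadX, arabinose-inducible Mtb Alr) or the Alr+ wild-type control strain, grown in defined M9-fructose medium without D-alanine in 96-well plates with Prestwick library compounds at 0.1 mM and 1% DMSO. Low Alr induction is 0.1 µM arabinose and high induction is 10 mM arabinose.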

E. coli TESEC Mtb Alr [4] = conditions: compound 0.1 mM; remark: listed apart in the source
Method: as §3

[5] = arabinose 1000 nM, raw OD600 reference: median of DMSO wells 0.294, cell-free background 0.041
[6] = arabinose 10000 nM, raw OD600 reference: median of DMSO wells 0.264, cell-free background 0.041
[7] = arabinose 100000 nM, raw OD600 reference: median of DMSO wells 0.201, cell-free background 0.041
[8] = arabinose 1000000 nM, raw OD600 reference: median of DMSO wells 0.193, cell-free background 0.041
[9] = arabinose 10000000 nM, raw OD600 reference: median of DMSO wells 0.146, cell-free background 0.041
[10] = arabinose induction (level): High, raw OD600 reference: median of DMSO wells 0.331, cell-free background 0.041
[11] = arabinose induction (level): Low, raw OD600 reference: median of DMSO wells 0.417, cell-free background 0.041
[12] = arabinose induction (level): High, raw OD600 reference: median of DMSO wells […], cell-free background 0.041
[13] = arabinose induction (level): Low, raw OD600 reference: median of DMSO wells 0.227, cell-free background 0.041
[14] = arabinose 100 nM, raw OD600 reference: median of DMSO wells 0.413, cell-free background 0.052
[15] = arabinose 10000000 nM, raw OD600 reference: median of DMSO wells […], cell-free background 0.052

Compound	growth [1]	growth (E. coli TESEC Mtb Alr [2]; [5])	growth (E. coli TESEC Mtb Alr [2]; [6])	growth (E. coli TESEC Mtb Alr [2]; [7])	growth (E. coli TESEC Mtb Alr [2]; [8])	growth (E. coli TESEC Mtb Alr [2]; [9])	growth (E. coli TESEC Mtb Asd; [10])	growth (E. coli TESEC Mtb Asd; [11])	growth (E. coli TESEC Mtb DapB; [12])	growth (E. coli TESEC Mtb DapB; [13])	growth [3]	growth (E. coli TESEC Mtb Alr [4]; [14])	growth (E. coli TESEC Mtb Alr [4]; [15])
CC1CC(OC(=O)C(O)c2ccccc2)CC(C)(C)N1C (stereo unspecified) [Eucatropine hydrochloride]	0.245 ± 0.0073	0.326 ± 0.015	0.282 ± 0.0064	0.194 ± 0.0092	0.191 ± 0.0054	0.156 ± 0.0098	0.479 ± 0.008	0.432 ± 0.065	0.199 ± 0.033	0.227 ± 0.024	0.444 ± 0.029	0.402 ± 0.014	0.36 ± 0.016
O=C(O)c1cn(-c2ccc(F)cc2)c2cc(N3CCNCC3)c(F)cc2c1=O [Sarafloxacin]	0.0422 ± 0.00026	0.0454 ± 0.0031	0.0399 ± 0.0003	0.04133 ± 0.00015	0.0405 ± 0.0013	0.0412 ± 0.0021	0.0475 ± 0.0021	0.047 ± 0.0013	0.0494 ± 0.00055	0.0482 ± 0.00017	0.0534 ± 0.00044	0.0545 ± 0.00093	0.0532 ± 0.0002
C[C@]12CCC(=O)C=C1C=C[C@@H]1[C@@H]2CC[C@@]2(C)[C@H]1CC[C@@]21CCC(=O)O1 [Canrenone]	0.129 ± 0.0013	0.139 ± 0.0075	0.097 ± 0.0013	0.131 ± 0.0077	0.0738 ± 0.0044	0.126 ± 0.0083	0.217 ± 0.055	0.227 ± 0.042	0.139 ± 0.011	0.174 ± 0.0092	0.282 ± 0.014	0.363 ± 0.0069	0.144 ± 0.031
Cc1c(-c2ccccc2)oc2c(C(=O)OCCN3CCCCC3)cccc2c1=O [Flavoxate hydrochloride]	0.139 ± 0.0069	0.171 ± 0.0084	0.248 ± 0.0097	0.145 ± 0.0026	0.105 ± 0.0025	0.139 ± 0.0023	0.217 ± 0.06	0.381 ± 0.04	0.168 ± 0.011	0.234 ± 0.12	0.414 ± 0.023	0.398 ± 0.015	0.262 ± 0.019
Nc1nc2[nH]cc(CCc3ccc(C(=O)N[C@@H](CCC(=O)O)C(=O)O)cc3)c2c(=O)[nH]1 [Pemetrexed disodium]	0.258 ± 0.0062	0.303 ± 0.017	0.274 ± 0.019	0.218 ± 0.029	0.184 ± 0.0046	0.156 ± 0.0069	0.281 ± 0.0067	0.405 ± 0.063	0.19 ± 0.019	0.231 ± 0.013	0.56 ± 0.081	0.416 ± 0.013	0.32 ± 0.012
CC(CN1c2ccccc2Sc2ccccc21)N(C)C (stereo unspecified) [Promethazine hydrochloride]	0.197 ± 0.0039	0.215 ± 0.013	0.2742 ± 0.0025	0.197 ± 0.018	0.13 ± 0.0016	0.157 ± 0.004	0.139 ± 0.0045	0.254 ± 0.021	0.221 ± 0.016	0.245 ± 0.012	0.456 ± 0.026	0.409 ± 0.014	0.334 ± 0.0051
CN(N=O)C(=O)N[C@H]1C(O)O[C@H](CO)[C@@H](O)[C@@H]1O (mixture of isomers) [Streptozotocin]	0.197 ± 0.0036	0.259 ± 0.028	0.2526 ± 0.0016	0.147 ± 0.0062	0.14 ± 0.0077	0.0717 ± 0.0018	0.243 ± 0.0054	0.305 ± 0.045	0.192 ± 0.016	0.206 ± 0.015	0.226 ± 0.025	0.378 ± 0.019	0.0602 ± 0.0034
CN(CCOc1ccc(NS(C)(=O)=O)cc1)CCc1ccc(NS(C)(=O)=O)cc1 [Dofetilide]	0.209 ± 0.0043	0.28 ± 0.0052	0.253 ± 0.008	0.171 ± 0.016	0.173 ± 0.0041	0.133 ± 0.0023	0.213 ± 0.019	0.336 ± 0.076	0.229 ± 0.041	0.241 ± 0.032	0.589 ± 0.053	0.427 ± 0.0089	0.318 ± 0.0084
CCCCC1C(=O)N(c2ccccc2)N(c2ccccc2)C1=O [Phenylbutazone]	0.17293 ± 0.00015	0.224 ± 0.0029	0.234 ± 0.023	0.124 ± 0.0055	0.0869 ± 0.0014	0.132 ± 0.0036	0.145 ± 0.0034	0.261 ± 0.083	0.141 ± 0.0096	0.152 ± 0.006	0.576 ± 0.075	0.399 ± 0.0095	0.283 ± 0.034
CC(=O)Oc1cccc2c1C(=O)c1c(OC(C)=O)cc(C(=O)O)cc1C2=O [Diacerein]	0.122 ± 0.0032	0.136 ± 0.011	0.161 ± 0.0033	0.0638 ± 0.0022	0.0904 ± 0.0041	0.0642 ± 0.005	0.224 ± 0.019	0.348 ± 0.045	0.208 ± 0.019	0.23 ± 0.015	0.087 ± 0.0013	0.0492 ± 0.00056	0.0619 ± 0.0035
O=S(=O)(O)c1cc(O)ccc1O [Ethamsylate]	0.252 ± 0.0066	0.311 ± 0.0039	0.258 ± 0.0087	0.206 ± 0.018	0.182 ± 0.0086	0.13 ± 0.0042	0.211 ± 0.034	0.391 ± 0.0046	0.191 ± 0.013	0.244 ± 0.025	0.525 ± 0.079	0.41 ± 0.015	0.344 ± 0.022
CCn1cc(C(=O)O)c(=O)c2cc(F)c(N3CCN(C)CC3)cc21 [Pefloxacine]	0.0478 ± 0.00026	0.0453 ± 0.00047	0.0396 ± 0.00047	0.0454 ± 0.0017	0.04 ± 0.00096	0.05157 ± 0.0004	0.0645 ± 0.0063	0.0631 ± 0.0043	0.0696 ± 0.0096	0.0585 ± 0.002	0.0507 ± 0.0001	0.0539 ± 0.00064	0.0515 ± 0.00064
Cc1c(O)cccc1C(=O)N[C@@H](CSc1ccccc1)[C@H](O)CN1C[C@H]2CCCC[C@H]2C[C@H]1C(=O)NC(C)(C)C [Nelfinavir mesylate]	0.279 ± 0.06	0.329 ± 0.0095	0.284 ± 0.031	0.323 ± 0.062	0.148 ± 0.0082	0.276 ± 0.041	0.215 ± 0.019	0.275 ± 0.015	0.197 ± 0.077	0.23 ± 0.086	0.509 ± 0.09	–	–
CC(C)OC(=O)CCC/C=C\C[C@@H]1[C@@H](CC[C@@H](O)CCc2ccccc2)[C@H](O)C[C@@H]1O [Latanoprost]	0.0604 ± 0.0021	0.05 ± 0.0017	0.0396 ± 0.0001	0.0525 ± 0.00065	0.04007 ± 0.00012	0.0545 ± 0.0034	0.0525 ± 0.0016	0.05293 ± 0.00021	0.0594 ± 0.0031	0.0554 ± 0.0022	0.195 ± 0.059	0.314 ± 0.037	0.0658 ± 0.011
CO[C@@]1(NC(=O)C2SC(=C(C(N)=O)C(=O)O)S2)C(=O)N2C(C(=O)O)=C(CSc3nnnn3C)CS[C@@H]21 (stereo partly specified) [Cefotetan]	0.03883 ± 0.00012	0.0383 ± 0.0011	0.04147 ± 0.00015	0.03763 ± 0.00032	0.0413 ± 0.00026	0.03917 ± 5.8e-05	0.0535 ± 0.0059	0.048 ± 0.0045	0.0527 ± 0.0035	0.0511 ± 0.01	0.0443 ± 0.00044	0.0461 ± 0.00061	0.0531 ± 0.0051
NC(=O)OCC(O)COc1ccc(Cl)cc1 (stereo unspecified) [Chlorphensin carbamate]	0.251 ± 0.011	0.287 ± 0.016	0.2846 ± 0.0028	0.245 ± 0.022	0.2014 ± 0.002	0.162 ± 0.0045	0.364 ± 0.046	0.379 ± 0.024	0.214 ± 0.014	0.279 ± 0.041	0.523 ± 0.01	0.416 ± 0.019	0.366 ± 0.023
